What all share (experiment): yeast three-hybrid, YBZ-1, SC-Leu-His + 0.5 mM 3-AT, 4 days
Common to all, as to details: tags: N-Gal4 AD-HA kept; label: inside an RPR1-promoter hybrid RNA with tandem MS2 sites; ssRNA

In experiment [1] the target is T1, PUM1 PUF domain R6-VYM (Homo sapiens, UniProt Q14671 828-1176, N1043V;Q1047M).
T1 sequence: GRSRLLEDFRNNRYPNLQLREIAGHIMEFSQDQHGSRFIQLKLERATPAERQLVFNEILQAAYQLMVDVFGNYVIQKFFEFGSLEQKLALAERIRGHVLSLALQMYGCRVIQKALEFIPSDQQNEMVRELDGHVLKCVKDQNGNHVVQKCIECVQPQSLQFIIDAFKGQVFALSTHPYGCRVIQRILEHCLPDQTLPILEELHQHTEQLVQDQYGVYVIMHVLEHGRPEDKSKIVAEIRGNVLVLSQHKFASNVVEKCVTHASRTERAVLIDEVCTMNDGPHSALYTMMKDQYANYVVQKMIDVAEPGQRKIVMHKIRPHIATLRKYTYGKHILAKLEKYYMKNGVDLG
The method, boiled down:
(§1)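 The interaction score is the log change in how often each variant appears, from input to selection. Frequencies came from PCR-amplified, Illumina-sequenced repeat regions of Pumilio-1 PUF domain libraries grown in strain YBZ-1 (LexA–MS2 coat fusion, HIS3 reporter) alongside matching RNA elements. Input plates were SC-Leu and selection plates were SC-Leu-His + 0.5 mM 3-AT, each for four days, and the log2 calculation used a pseudocount of 1 where a variant was absent.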

Experiment [2] concerns the target PUM1 PUF domain R3-DFE (Homo sapiens, UniProt Q14671 828-1176, C935D;R936F;Q939E). In a few lines: as §1
Experiment [3] addresses PUM1 PUF domain R4-VHH (Homo sapiens, UniProt Q14671 828-1176, N971V;Q975H). In a few lines:
as §1

Experiment [4] has as its target PUM1 PUF domain R4-EHR (Homo sapiens, UniProt Q14671 828-1176, N971E;Q975R). In a few lines:
as §1

For experiment [5], the target named is PUM1 PUF domain R5-RSR (Homo sapiens, UniProt Q14671 828-1176, C1007R;R1008S;Q1011R). In a few lines:
as §1

Experiment [6] addresses PUM1 PUF domain R5-SQS (Homo sapiens, UniProt Q14671 828-1176, C1007S;R1008Q;Q1011S). In a few lines: as §1
Experiment [7] deals with PUM1 PUF domain R8-PYH (Homo sapiens, UniProt Q14671 828-1176, N1122P;Q1126H). In a few lines: as §1
In experiment [8] the target is PUM1 PUF domain R1-KAS (Homo sapiens, UniProt Q14671 828-1176, S863K;R864A;Q867S). The method, boiled down:
as §1

For experiment [9], the target named is PUM1 PUF domain R1-RVQ (Homo sapiens, UniProt Q14671 828-1176, S863R;R864V). The method, boiled down: as §1
Experiment [10] deals with PUM1 PUF domain R7-RFP (Homo sapiens, UniProt Q14671 828-1176, S1079R;N1080F;E1083P). The method, boiled down: as §1

Our source for the binding signal values is publication PMC8384837, “Expanding the binding specificity for RNA recognition by a PUF domain”.

In the case of “GGCUAGAACUAGUGGAUCCCCCGGCGCCCGGCGGCUCGAGCCCGGGUAAGUGAAAAUAGUCUGCAUGCCGCCGGGCGCCAUGCCUGCAGGUCGACUCUAGAAAACAUG”, in experiment [1], the binding signal is 6.6 log2 enrichment (interaction score).

Turning to “GGCUAGAACUAGUGGAUCCCCCGGCGCCCGGCGGCUCGAGCCCGGGUAAGUGUAAAUAGUCUGCAUGCCGCCGGGCGCCAUGCCUGCAGGUCGACUCUAGAAAACAUG”, the binding signal was 2.8 log2 enrichment (interaction score) in experiment [1] and 2.28 log2 enrichment (interaction score) in experiment [2].

For “GGCUAGAACUAGUGGAUCCCCCGGCGCCCGGCGGCUCGAGCCCGGGUAAGUGUACAUAGUCUGCAUGCCGCCGGGCGCCAUGCCUGCAGGUCGACUCUAGAAAACAUG”, the binding signal is 5.04 log2 enrichment (interaction score) in experiment [3] and 3 log2 enrichment (interaction score) in experiment [4].

Turning to “GGCUAGAACUAGUGGAUCCCCCGGCGCCCGGCGGCUCGAGCCCGGGUAAGUGUCAAUAGUCUGCAUGCCGCCGGGCGCCAUGCCUGCAGGUCGACUCUAGAAAACAUG”, in experiment [5], the binding signal was 4.48 log2 enrichment (interaction score).

For “GGCUAGAACUAGUGGAUCCCCCGGCGCCCGGCGGCUCGAGCCCGGGUAAGUGUUAAUAGUCUGCAUGCCGCCGGGCGCCAUGCCUGCAGGUCGACUCUAGAAAACAUG”, the binding signal in [5] is 3.79 log2 enrichment (interaction score).

Turning to “GGCUAGAACUAGUGGAUCCCCCGGCGCCCGGCGGCUCGAGCCCGGGUAAGUGUGAAUAGUCUGCAUGCCGCCGGGCGCCAUGCCUGCAGGUCGACUCUAGAAAACAUG”, the binding signal in [6] is 3.19 log2 enrichment (interaction score).

Turning to “GGCUAGAACUAGUGGAUCCCCCGGCGCCCGGCGGCUCGAGCCCGGGUAAGCGUAAAUAGUCUGCAUGCCGCCGGGCGCCAUGCCUGCAGGUCGACUCUAGAAAACAUG”, the binding signal in [7] was 3.67 log2 enrichment (interaction score).

With “GGCUAGAACUAGUGGAUCCCCCGGCGCCCGGCGGCUCGAGCCCGGGUAAGUGUAAAUUGUCUGCAUGCCGCCGGGCGCCAUGCCUGCAGGUCGACUCUAGAAAACAUG”, the binding signal in experiment [8] is 3.9 log2 enrichment (interaction score); in [9], 4.43 log2 enrichment (interaction score).

For “GGCUAGAACUAGUGGAUCCCCCGGCGCCCGGCGGCUCGAGCCCGGGUAAGUCUAAAUAGUCUGCAUGCCGCCGGGCGCCAUGCCUGCAGGUCGACUCUAGAAAACAUG”, in experiment [10], the binding signal is 5.14 log2 enrichment (interaction score).

For the sequence “GGCUAGAACUAGUGGAUCCCCCGGCGCCCGGCGGCUCGAGCCCGGGUAAGUGUAUAUAGUCUGCAUGCCGCCGGGCGCCAUGCCUGCAGGUCGACUCUAGAAAACAUG”, the binding signal in experiment [4] is 3.83 log2 enrichment (interaction score).

Regarding “GGCUAGAACUAGUGGAUCCCCCGGCGCCCGGCGGCUCGAGCCCGGGUAAGUGUAAAUCGUCUGCAUGCCGCCGGGCGCCAUGCCUGCAGGUCGACUCUAGAAAACAUG”, the binding signal in experiment [9] is 4.56 log2 enrichment (interaction score).
